# Results: PubChem BioAssay (NCATS)
# Results filed as inconclusive are left out. Calls of active or inactive are those of the source. Calls follow the shape of the dose curve; as a rule, active = well fitted inhibition curve with a large enough effect; inconclusive = small, poorly fitted or top-dose-only effect; inactive = no such curve, though single readings can be large or run the other way.
# Tested on: Zika virus NS2B-NS3 protease (linked construct)
# Assay: Primary screen NINDS Rhodamine qHTS for Zika virus inhibitors (AID 1347160); also: nearly all actives have a fitted effect of over 55% in size
# Settings: purified NS2B-NS3 protease, Rhodamine110 substrate fluorescence; series mostly up to 57.1 µM; activity change, negative = inhibition: at the top concentration
# In short: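 Purified linked NS2B-NS3 protease (NS2B hydrophilic domain joined to NS3 protease by flexible linker), 25 nM in 10 mM Tris-HCl pH 8.0, 0.01% Tween 20. Compounds titrated, 15 min preincubation at room temperature; 1.5 microM Rhodamine110 substrate, FITC fluorescence change over 15 min.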
# % is scaled to controls: 0 for no effect and ±100 for the full control effect.
row,SMILES,"activity change, negative = inhibition"
1,C[C@]1(O)CC[C@@H]2C(C(=O)O)=CO[C@@H](O[C@@H]3O[C@H](COC(=O)c4ccc(O)cc4)[C@@H](O)[C@H](O)[C@H]3O)[C@@H]21,-24% [at 33.1 µM] (inactive)
2,NCCCC[C@H](NC(=O)[C@@H]1Cc2ccccc2CN1C(=O)CCC(=O)c1ccccc1)C(=O)NCC(c1ccccc1)c1ccccc1,109% (inactive)
3,CC(=O)c1c(C)cc(O[C@@H]2O[C@H](CO)[C@@H](O)[C@H](O)[C@H]2O)cc1O,16.2% [at 33.1 µM] (inactive)
